# According to PubChem BioAssay (NCI):
# “And” between values parts separate entries of the source, which are not always exact repeats. Equal entries are not always repeated. This is part of a sample that, as a whole, favours compounds with a hit. Of some 83,000 tested, about 20% had one in any assay.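 Cells were grown in 96-well plates and exposed to the test compound at a single concentration for 48 hours; results are reported as percent growth, with values below 10 considered active.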 The source made the active and inactive calls.
# Experiments:
# Experiment in all cases: NCI-60 one-dose screen, 48 h (100 = growth as untreated, 0 = no growth, -100 = all killed)
# [1] = tested on: NCI-H23 lung; details: 10 µM unless noted
# [2] = tested on: NCI-H226 lung; details: 10 µM unless noted
# [3] = tested on: NCI-H322M lung; details: 10 µM unless noted
# [4] = tested on: HOP-62 NSCLC; details: 10 µM unless noted
# [5] = tested on: NCI-H460 lung; details: 10 µM unless noted
# [6] = tested on: HOP-92 NSCLC; details: 10 µM
# [7] = tested on: NCI-H522 lung; details: 10 µM
# [8] = tested on: A549/ATCC NSCLC; details: 10 µM unless noted
# [9] = tested on: 786-0 renal; details: 10 µM unless noted
# [10] = tested on: COLO 205 colon; details: 10 µM unless noted
# [11] = tested on: DU-145 prostate; details: 10 µM unless noted
# [12] = tested on: K-562 leukemia; details: 10 µM unless noted
# [13] = tested on: MALME-3M melanoma; details: 10 µM unless noted
# [14] = tested on: MDA-MB-231 breast; details: 10 µM unless noted
# [15] = tested on: RXF 393 renal; details: 10 µM unless noted
# [16] = tested on: SF-268 CNS; details: 10 µM unless noted
# [17] = tested on: SF-295 CNS; details: 10 µM unless noted
# [18] = tested on: SF-539 CNS; details: 10 µM unless noted
# [19] = tested on: UACC-257 melanoma; details: 10 µM unless noted
# [20] = tested on: M14 melanoma; details: 10 µM unless noted
Structure (SMILES),growth [1],growth [2],growth [3],growth [4],growth [5],growth [6],growth [7],growth [8],growth [9],growth [10],growth [11],growth [12],growth [13],growth [14],growth [15],growth [16],growth [17],growth [18],growth [19],growth [20]
O=C1OC(c2ccccc2)=N/C1=C\c1ccccc1,99.8% (inactive),90.9% (inactive),96.2% (inactive),99.6% (inactive),103% (inactive),88.7% (inactive),108% (inactive),95.6% (inactive),95.9% (inactive),113% (inactive),113% (inactive),104% (inactive),86.4% (inactive),111% (inactive),106% (inactive),103% (inactive),99% (inactive),99.5% (inactive),96.5% (inactive),100% (inactive)
CC1CCC2(OC1)OC1CC3C4CC=C5CC(O)CCC5(C)C4CCC3(C)C1C2C (stereo unspecified),104% (inactive),92.2% (inactive),113% (inactive),66.6% (inactive),103% (inactive),26.6% (inactive),103% (inactive),27.3% (inactive),,111% (inactive),107% (inactive),97.3% (inactive),120% (inactive),100% (inactive),,89.6% (inactive),119% (inactive),91.2% (inactive),-3.06% (active),102% (inactive)
O=C1C=C(Nc2ccccc2)c2ccccc2C1=O,23% (inactive) and 66.1% (inactive),66.4% (inactive) and 83.4% (inactive),88.3% (inactive) and 98.1% (inactive),19.1% (inactive) and 123% (inactive),14.5% (inactive) and 93.2% (inactive),,76.8% (inactive) and 86.6% (inactive),6.95% (active) and 93.7% (inactive),99.8% (inactive) and 99.3% (inactive),108% (inactive) and 91.9% (inactive),21.2% (inactive) and 97.3% (inactive),54.7% (inactive) and 98.7% (inactive),70.1% (inactive) and 71% (inactive),69.1% (inactive) and 59.7% (inactive),96.7% (inactive),80.3% (inactive) and 92.8% (inactive),61.1% (inactive) and 105% (inactive),44.4% (inactive) and 105% (inactive),88.7% (inactive) and 97.9% (inactive),47% (inactive) and 107% (inactive)
O=c1[nH]cnc2c1ncn2C1OC(CO)C(O)C1O (stereo unspecified),116% (inactive) and 104% (inactive) and 109% (inactive),108% (inactive) and 103% (inactive) and 97.4% (inactive),112% (inactive) and 137% (inactive) and 102% (inactive),104% (inactive) and 110% (inactive) and 96.5% (inactive),109% (inactive) and 122% (inactive) and 106% (inactive),84.1% (inactive) and 79.4% (inactive) and 115% (inactive),107% (inactive) and 100% (inactive) and 93.2% (inactive),112% (inactive) and 102% (inactive) and 107% (inactive),106% (inactive) and 111% (inactive) and 107% (inactive),114% (inactive) and 118% (inactive) and 113% (inactive),126% (inactive) and 133% (inactive) and 112% (inactive),105% (inactive) and 108% (inactive) and 113% (inactive),131% (inactive) and 124% (inactive) and 110% (inactive),110% (inactive) and 105% (inactive) and 108% (inactive),129% (inactive) and 118% (inactive),114% (inactive) and 112% (inactive) and 94.2% (inactive),124% (inactive) and 111% (inactive) and 88.8% (inactive),113% (inactive) and 96.1% (inactive),104% (inactive) and 119% (inactive),100% (inactive) and 107% (inactive) and 98.2% (inactive)
COc1ccc(C(=O)CC(c2ccccc2)C(C#N)c2ccccc2)cc1 (stereo unspecified),88.4% (inactive),81.1% (inactive),103% (inactive),98.3% (inactive),92.8% (inactive),,69.5% (inactive),74.2% (inactive),90% (inactive),110% (inactive),92.2% (inactive),80.7% (inactive),97.2% (inactive),81% (inactive),99.5% (inactive),86.3% (inactive),96.3% (inactive),97.7% (inactive),87.7% (inactive),88% (inactive)
